# Assay results taken from the supplement of paper PMC8728848.
# The entries come from a sample that favours the strongest signals as a whole.
# B1: GNA (Galanthus nivalis), P30617 (protein)
# chain: MAKASLLILAAIFLGVITPSCLSDNILYSGETLSTGEFLNYGSFVFIMQEDCNLVLYDVDKPIWATNTGGLSRSCFLSMQTDGNLVVYNPSNKPIWASNTGGQNGNYVCILQKDRNVVIYGTDRWATGTHTGLVGIPASPPSEKYPTAGKIKLVTAK
# Tests used:
# Experiment in all cases: glycan array binding signal (z-score within array); higher = stronger binding
# Conditions in all cases: glycan notation: IUPAC condensed, linker removed
# Fuc(a1-2)Gal(b1-4)Glc6S = target: Fuc(a1-2)Gal(b1-4)Glc6S
# Summary of the method: (§1)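 From the Consortium for Functional Glycomics database, 3228 arrays were curated, keeping only those whose protein sequence was available. Binding is given as a within-array Z-score averaged across arrays sharing a protein sequence and across linkers. Negative Z-scores can be read as non-binding.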
# [1] = target: Fuc(a1-2)[Gal(a1-3)]Gal(b1-4)GlcNAc
# Summary of the method: as §1
# [2] = target: Fuc(a1-2)[Gal(a1-3)]Gal(b1-4)GlcNAc(b1-3)[Fuc(a1-2)[Gal(a1-3)]Gal(b1-4)GlcNAc(b1-6)]GalNAc
# Summary of the method: as §1
# [3] = target: Fuc(a1-2)[Gal(a1-3)]Gal(b1-4)[Fuc(a1-3)]GlcNAc(b1-3)GalNAc
# Summary of the method: as §1
# [4] = target: Fuc(a1-3)[Gal(b1-4)]GlcNAc(b1-4)Gal(b1-4)[Fuc(a1-3)]GlcNAc
# Summary of the method: as §1
# [5] = target: Gal(a1-3)Gal(b1-4)GlcNAc(b1-2)Man(a1-3)[Gal(a1-3)Gal(b1-4)GlcNAc(b1-2)Man(a1-6)]Man(b1-4)GlcNAc(b1-4)GlcNAc
# Summary of the method: as §1
# [6] = target: Gal(a1-3)Gal(b1-4)GlcNAc(b1-6)GalNAc
# Summary of the method: as §1
# [7] = target: Gal(a1-3)Gal(b1-4)[Fuc(a1-3)]GlcNAc(b1-2)Man(a1-3)[Gal(a1-3)Gal(b1-4)[Fuc(a1-3)]GlcNAc(b1-2)Man(a1-6)]Man(b1-4)GlcNAc(b1-4)GlcNAc
# Summary of the method: as §1
# [8] = target: Gal(b1-3)[Neu5Ac(a2-6)]GlcNAc(b1-4)Gal(b1-4)Glc
# Summary of the method: as §1
# [9] = target: Gal(b1-4)GalNAc(a1-3)[Fuc(a1-2)]Gal(b1-4)GlcNAc
# Summary of the method: as §1
# Gal(b1-4)GlcNAc = target: Gal(b1-4)GlcNAc
# Summary of the method: as §1
# Gal(b1-4)GlcNAc(b1-2)Man = target: Gal(b1-4)GlcNAc(b1-2)Man
# Summary of the method: as §1
# [10] = target: Gal(b1-4)GlcNAc(b1-2)Man(a1-6)[Man(a1-3)]Man(b1-4)GlcNAc(b1-4)GlcNAc
# Summary of the method: as §1
# [11] = target: Gal(b1-4)GlcNAc(b1-2)[Gal(b1-4)GlcNAc(b1-4)]Man(a1-3)[Gal(b1-4)GlcNAc(b1-2)[Gal(b1-4)GlcNAc(b1-6)]Man(a1-6)]Man(b1-4)GlcNAc(b1-4)GlcNAc
# Summary of the method: as §1
# [12] = target: Gal(b1-4)GlcNAc(b1-3)Gal(b1-4)Glc
# Summary of the method: as §1
# [13] = target: Gal(b1-4)GlcNAc(b1-3)Gal(b1-4)GlcNAc(b1-2)[Gal(b1-4)GlcNAc(b1-3)Gal(b1-4)GlcNAc(b1-6)]Man(a1-6)[Gal(b1-4)GlcNAc(b1-3)Gal(b1-4)GlcNAc(b1-2)Man(a1-3)]Man(b1-4)GlcNAc(b1-4)GlcNAc
# Summary of the method: as §1
# [14] = target: Gal(b1-4)GlcNAc(b1-3)Gal(b1-4)GlcNAc(b1-3)Gal(b1-4)GlcNAc
# Summary of the method: as §1
# [15] = target: Gal(b1-4)GlcNAc(b1-3)Gal(b1-4)GlcNAc(b1-3)Gal(b1-4)GlcNAc(b1-2)[Gal(b1-4)GlcNAc(b1-3)Gal(b1-4)GlcNAc(b1-3)Gal(b1-4)GlcNAc(b1-6)]Man(a1-6)[Gal(b1-4)GlcNAc(b1-3)Gal(b1-4)GlcNAc(b1-3)Gal(b1-4)GlcNAc(b1-2)Man(a1-3)]Man(b1-4)GlcNAc(b1-4)[Fuc(a1-6)]GlcNAc
# Summary of the method: as §1
# [16] = target: Gal(b1-4)GlcNAc(b1-3)Gal(b1-4)GlcNAc(b1-3)Gal(b1-4)GlcNAc(b1-3)Gal(b1-4)GlcNAc(b1-3)Gal(b1-4)GlcNAc(b1-2)[Gal(b1-4)GlcNAc(b1-3)Gal(b1-4)GlcNAc(b1-3)Gal(b1-4)GlcNAc(b1-3)Gal(b1-4)GlcNAc(b1-3)Gal(b1-4)GlcNAc(b1-6)]Man(a1-6)[Gal(b1-4)GlcNAc(b1-3)Gal(b1-4)GlcNAc(b1-3)Gal(b1-4)GlcNAc(b1-3)Gal(b1-4)GlcNAc(b1-3)Gal(b1-4)GlcNAc(b1-2)Man(a1-3)]Man(b1-4)GlcNAc(b1-4)[Fuc(a1-6)]GlcNAc
# Summary of the method: as §1
# [17] = target: Gal(b1-4)GlcNAc(b1-3)[Gal(b1-4)GlcNAc(b1-6)]Gal(b1-4)GlcNAc
# Summary of the method: as §1
# Gal3S(b1-4)GlcNAc6S = target: Gal3S(b1-4)GlcNAc6S
# Summary of the method: as §1
# Gal3S4S(b1-4)GlcNAc = target: Gal3S4S(b1-4)GlcNAc
# Summary of the method: as §1
# Gal3S6S(b1-4)GlcNAc = target: Gal3S6S(b1-4)GlcNAc
# Summary of the method: as §1
# [18] = target: GalNAc(b1-3)Gal(a1-6)Gal(b1-4)Glc
# Summary of the method: as §1
# GalNAc(b1-3)GalNAc = target: GalNAc(b1-3)GalNAc
# Summary of the method: as §1
# [19] = target: GlcNAc(b1-3)Gal(b1-4)GlcNAc(b1-3)[GlcNAc(b1-3)Gal(b1-4)GlcNAc(b1-3)]GalNAc
# Summary of the method: as §1
# [20] = target: Man(a1-2)Man(a1-3)[Man(a1-2)Man(a1-6)]Man(a1-6)[Man(a1-3)[Man(a1-6)]Man(a1-6)]Man(b1-4)GlcNAc(b1-4)GlcNAc
# Summary of the method: as §1
# [21] = target: Man(a1-2)Man(a1-3)[Man(a1-6)]Man(a1-6)[Man(a1-2)Man(a1-3)]Man(b1-4)GlcNAc(b1-4)GlcNAc
# Summary of the method: as §1
# [22] = target: Man(a1-2)Man(a1-6)[Man(a1-3)]Man(a1-6)[Man(a1-2)Man(a1-2)Man(a1-3)]Man(b1-4)GlcNAc(b1-4)GlcNAc
# Summary of the method: as §1
# Man(a1-3)[Man(a1-6)]Man = target: Man(a1-3)[Man(a1-6)]Man
# Summary of the method: as §1
# [23] = target: Man(a1-3)[Man(a1-6)]Man(a1-6)[Man(a1-2)Man(a1-3)]Man(b1-4)GlcNAc(b1-4)GlcNAc
# Summary of the method: as §1
# [24] = target: Man(a1-3)[Man(a1-6)]Man(a1-6)[Man(a1-3)]Man
# Summary of the method: as §1
# [25] = target: Man(a1-3)[Man(a1-6)]Man(a1-6)[Man(a1-3)]Man(b1-4)GlcNAc(b1-4)GlcNAc
# Summary of the method: as §1
# [26] = target: Man(a1-3)[Man(a1-6)]Man(b1-4)GlcNAc(b1-4)GlcNAc
# Summary of the method: as §1
# [27] = target: Man(a1-3)[Man(a1-6)]Man(b1-4)GlcNAc(b1-4)[Fuc(a1-6)]GlcNAc
# Summary of the method: as §1
# [28] = target: Neu5Ac(a2-3)Gal(b1-3)GalNAc(b1-4)[Neu5Ac(a2-8)Neu5Ac(a2-3)]Gal(b1-4)Glc
# Summary of the method: as §1
# [29] = target: Neu5Ac(a2-3)Gal(b1-4)GlcNAc(b1-3)Gal(b1-4)GlcNAc(b1-2)Man(a1-3)[Neu5Ac(a2-3)Gal(b1-4)GlcNAc(b1-3)Gal(b1-4)GlcNAc(b1-2)Man(a1-6)]Man(b1-4)GlcNAc(b1-4)GlcNAc
# Summary of the method: as §1
# [30] = target: Neu5Ac(a2-3)Gal(b1-4)GlcNAc(b1-3)Gal(b1-4)GlcNAc(b1-3)GalNAc
# Summary of the method: as §1
# [31] = target: Neu5Ac(a2-3)[GalNAc(b1-4)]Gal(b1-4)GlcNAc(b1-3)GalNAc
# Summary of the method: as §1
# [32] = target: Neu5Ac(a2-6)Gal(b1-4)GlcNAc(b1-2)Man(a1-3)Man(b1-4)GlcNAc(b1-4)GlcNAc
# Summary of the method: as §1
# [33] = target: Neu5Ac(a2-6)Gal(b1-4)GlcNAc(b1-2)Man(a1-3)[GlcNAc(b1-4)][Neu5Ac(a2-6)Gal(b1-4)GlcNAc(b1-2)Man(a1-6)]Man(b1-4)GlcNAc(b1-4)GlcNAc
# Summary of the method: as §1
# [34] = target: Neu5Ac(a2-6)Gal(b1-4)GlcNAc(b1-3)Gal(b1-4)GlcNAc(b1-3)Gal(b1-4)GlcNAc(b1-2)Man(a1-3)[Neu5Ac(a2-6)Gal(b1-4)GlcNAc(b1-3)Gal(b1-4)GlcNAc(b1-3)Gal(b1-4)GlcNAc(b1-2)Man(a1-6)]GalNAc
# Summary of the method: as §1
# [35] = target: Neu5Ac(a2-6)GalNAc(b1-4)GlcNAc6S
# Summary of the method: as §1
# [36] = target: Neu5Ac(a2-8)Neu5Ac(a2-3)Gal(b1-3)GalNAc(b1-4)[Neu5Ac(a2-3)]Gal(b1-4)Glc
# Summary of the method: as §1
# [37] = target: Neu5Ac(a2-8)Neu5Ac(a2-3)Gal(b1-4)GlcNAc
# Summary of the method: as §1
# [38] = target: Neu5Ac(a2-8)Neu5Ac(a2-8)Neu5Ac
# Summary of the method: as §1
# Neu5Ac(b1-6)GalNAc = target: Neu5Ac(b1-6)GalNAc
# Summary of the method: as §1
# [39] = target: Neu5Gc(a2-3)Gal(b1-3)[Fuc(a1-4)]GlcNAc
# Summary of the method: as §1
# [40] = target: Neu5Gc(a2-6)Gal(b1-4)GlcNAc
# Summary of the method: as §1
binder,measurement,setting,value
B1,glycan array binding signal (z-score),Fuc(a1-2)Gal(b1-4)Glc6S,-0.048
same,glycan array binding signal (z-score),[1],-0.241
same,glycan array binding signal (z-score),[2],-0.171
same,glycan array binding signal (z-score),[3],-0.127
same,glycan array binding signal (z-score),[4],-0.127
same,glycan array binding signal (z-score),[5],2.17
same,glycan array binding signal (z-score),[6],-0.182
same,glycan array binding signal (z-score),[7],-0.106
same,glycan array binding signal (z-score),[8],-0.195
same,glycan array binding signal (z-score),[9],-0.192
same,glycan array binding signal (z-score),Gal(b1-4)GlcNAc,-0.172
same,glycan array binding signal (z-score),Gal(b1-4)GlcNAc(b1-2)Man,-0.167
same,glycan array binding signal (z-score),[10],3.11
same,glycan array binding signal (z-score),[11],0.166
same,glycan array binding signal (z-score),[12],-0.076
same,glycan array binding signal (z-score),[13],-0.093
same,glycan array binding signal (z-score),[14],-0.163
same,glycan array binding signal (z-score),[15],-0.116
same,glycan array binding signal (z-score),[16],-0.018
same,glycan array binding signal (z-score),[17],-0.21
same,glycan array binding signal (z-score),Gal3S(b1-4)GlcNAc6S,0.332
same,glycan array binding signal (z-score),Gal3S4S(b1-4)GlcNAc,-0.065
same,glycan array binding signal (z-score),Gal3S6S(b1-4)GlcNAc,-0.101
same,glycan array binding signal (z-score),[18],-0.142
same,glycan array binding signal (z-score),GalNAc(b1-3)GalNAc,-0.175
same,glycan array binding signal (z-score),[19],-0.172
same,glycan array binding signal (z-score),[20],6.07
same,glycan array binding signal (z-score),[21],2.23
same,glycan array binding signal (z-score),[22],3.2
same,glycan array binding signal (z-score),Man(a1-3)[Man(a1-6)]Man,4.73
same,glycan array binding signal (z-score),[23],5.86
same,glycan array binding signal (z-score),[24],3.04
same,glycan array binding signal (z-score),[25],5.35
same,glycan array binding signal (z-score),[26],9.48
same,glycan array binding signal (z-score),[27],6.97
same,glycan array binding signal (z-score),[28],-0.155
same,glycan array binding signal (z-score),[29],0.02
same,glycan array binding signal (z-score),[30],-0.172
same,glycan array binding signal (z-score),[31],-0.073
same,glycan array binding signal (z-score),[32],-0.17
same,glycan array binding signal (z-score),[33],-0.182
same,glycan array binding signal (z-score),[34],-0.029
same,glycan array binding signal (z-score),[35],-0.173
same,glycan array binding signal (z-score),[36],-0.169
same,glycan array binding signal (z-score),[37],-0.178
same,glycan array binding signal (z-score),[38],-0.155
same,glycan array binding signal (z-score),Neu5Ac(b1-6)GalNAc,-0.21
same,glycan array binding signal (z-score),[39],-0.154
same,glycan array binding signal (z-score),[40],-0.116
